Laboratory results: PubChem BioAssay (NCATS)
Active and inactive are the calls of the source. Calls follow the shape of the full dose curve.

Experiment: qHTS drug screen for cell cycle checkpoint inhibitors in PARPi-resistant BRCA-mutant ovarian cancer cell lines. (AID 1963452)
Conditions: PEO1/OlaR viability, CellTiter-Glo luminescence, 96 h, stronger effect = lower value
Text: Women's Malignancies Branch, Center for Cancer Research (CCR),
National Cancer Institute (NCI), National Institutes of Health (NIH), Bethesda, MD
Poly (ADP-ribose) polymerase inhibitors (PARPis) have changed the treatment paradigm in breast cancer gene (BRCA) - mutant high-grade serous ovarian carcinoma (HGSC). However, most patients eventually develop resistance to PARPis, highlighting an unmet need for improved therapeutic strategies. Using high-throughput drug screens, we identified ataxia telangiectasia and rad3-related protein/checkpoint kinase 1 (CHK1) pathway inhibitors as cytotoxic and further validated the activity of the CHK1 inhibitor (CHK1i) prexasertib in PARPi-sensitive and -resistant BRCA-mutant HGSC cells and xenograft mouse models. CHK1i monotherapy induced DNA damage, apoptosis, and tumor size reduction. We then conducted a phase 2 study (NCT02203513) of prexasertib in patients with BRCA-mutant HGSC. The treatment was well tolerated but yielded an objective response rate of 6% (1 of 17; one partial response) in patients with previous PARPi treatment. […] BRCA reversion mutation in previously PARPi-treated BRCA-mutant patients was not associated with resistance to CHK1i.
Among others, 1082 oncology drugs, both approved and investigational, were prioritized based on their status in clinical trial development. […] Drugs with average Z-AUC values less than -1.0 in all three cell lines were classified as "hits" resulting in 151 oncology drug hits. The screen also confirmed cross-resistance between olaparib and other PARPis (rucaparib, niraparib, and talazoparib) in PARPi-resistant PEO1/OlaR and PEO4.
[1] G. L. Lin, K. M. Wilson, M. Ceribelli, B. Z. Stanton, P. J. Woo, S. Kreimer, E. Y. Qin, X. Zhang, J. Lennon, S. Nagaraja, P. J. Morris, M. Quezada, S. M. Gillespie, D. Y. Duveau, A. M. Michalowski, P. Shinn, R. Guha, M. Ferrer, C. Klumpp-Thomas, S. Michael, C. McKnight, P. Minhas, Z. Itkin, E. H. Raabe, L. Chen, R. Ghanem, A. C. Geraghty, L. Ni, K. I. Andreasson, N. A. Vitanza, K. E.Warren, C. J. Thomas, M. Monje, Therapeutic strategies for diffuse midline glioma from high-throughput combination drug screening. Sci. Transl. Med. 11, (2019).
[2] T. M. Yamamoto, A. McMellen, Z. L. Watson, J. Aguilera, R. Ferguson, E. Nurmemmedov, T. Thakar, G. L. Moldovan, H. Kim, D. M. Cittelly, A. M. Joglar, E. P. Brennecke, H. Wilson, K. Behbakht, M. J. Sikora, B. G. Bitler, Activation of Wnt signaling promotes olaparib resistant ovarian cancer. Mol. Carcinog. 58, 1770 - 1782 (2019).
PROTOCOL TABLE (as described by Inglese J, Shamu CE and Guy RK. 2007)
SEQUENCE No. (e.g., 1, 2, 3, etc.); […] (e.g., Cells, Incubation, Reagent, etc.); VALUE; DESCRIPTION.
1; Compounds; 20nL; 1536-well white tissue culture-treated plates.
2; Cells; 5 uL; PEO1, PEO4, and PEO1/OlaR cells at 600 cells per well.
3; Incubation; 96 hr; 37C, 95% humidity, 5% CO2.
4; Reagent; 3 uL; CellTiter-Glo (Promega).
5; Incubation; 15 min; room temperature.
6; Detection; Luminescence, PHERAstar (BMG Labtech) plate reader.
NOTES (numbers refer to Sequence numbers above)
1. MIPE 5.0 compounds were acoustically dispensed by Echo Acoustic Liquid Handler (Beckman Coulter Life Sciences). Each compound was plated at an 11-point concentration range with 1:3 dilution. Bortezomib, a proteasome inhibitor (final concentration, 20 uM), was used as a positive.
2. PEO1, PEO4, and PEO1/OlaR were trypsinized and dispensed in 5 uLof growth medium using a Multidrop Combi dispenser at a density of 600 cells per well to allow compounds to be present during the exponential growth phase.
3. Plates were incubated for 96 hours at standard incubator conditions and covered by a stainless steel gasketed lid to prevent evaporation.
4. Three microliters of CellTiter-Glo (Promega) were added to each well.
5. Plates were incubated at room temperature for 15 min with a stainless-steel lid in place.
6. Luminescence readings were taken using PHERAstar (BMG Labtech). […]

[1] = measured here: PEO1 parental Z-AUC

Row | SMILES | Z-AUC | Z-AUC [1] | Z-AUC (measured here: PEO4 Z-AUC)
1 | O=C1NC(=O)C(c2ccccc2[N+](=O)[O-])=C1Nc1ccc(O)c(Cl)c1 | 0.891 (inactive) | 0.49 | 0.349
2 | C[C@@H](c1ncncc1F)[C@](O)(Cn1cncn1)c1ccc(F)cc1F | -0.415 (inactive) | 1.15 | 0.481
3 | CC1(C)CCC(C)(C)c2cc(NC(=O)c3ccc(C(=O)O)cc3)ccc21 | 0.358 (inactive) | 0.445 | -0.341
4 | CC(=O)N1CCN(c2ccc(OC[C@H]3CO[C@](Cn4ccnc4)(c4ccc(Cl)cc4Cl)O3)cc2)CC1 | 0.477 (inactive) | 0.452 | 0.494
5 | Clc1ccc(C(Cn2ccnc2)OCc2ccsc2Cl)c(Cl)c1 (configuration not stated) | -0.189 (inactive) | -0.0624 | 0.0924
6 | CS(=O)(=O)OCCCCOS(C)(=O)=O | 0.989 (inactive) | 0.976 | 1.46
7 | Cc1ccc(Nc2nccc(N(C)c3ccc4c(C)n(C)nc4c3)n2)cc1S(N)(=O)=O | 1.07 (inactive) | 0.627 | 0.955
8 | Cc1nc(Nc2ncc(C(=O)Nc3c(C)cccc3Cl)s2)cc(N2CCN(CCO)CC2)n1 | -3.38 (inactive) | -2.38 | -0.444
9 | COc1cc(Nc2c(C#N)cnc3cc(OCCCN4CCN(C)CC4)c(OC)cc23)c(Cl)cc1Cl | 0.106 (inactive) | 0.26 | 0.9
10 | CNC[C@H](O)c1ccc(O)c(O)c1 | 0.904 (inactive) | 1.34 | 1.03
11 | COc1cc(OC)c(C(=O)CCCN2CCCC2)c(OC)c1 | 1.29 (inactive) | 0.91 | 0.794
12 | Oc1ccc2ccccc2c1SSc1c(O)ccc2ccccc12 | -0.118 (inactive) | 0.665 | 0.501
13 | O=C(NOCC1CC1)c1ccc(F)c(F)c1Nc1ccc(I)cc1Cl | 0.682 (inactive) | -0.295 | 0.149
14 | Cc1nc(-c2ccc(OCC(C)C)c(C#N)c2)sc1C(=O)O | 0.79 (inactive) | 0.0163 | 0.327
